IDE act: activators of human insulin-degrading enzyme in cells. HEK cells, FAbeta-B cleavage, fluorescence polarization; 0% vehicle, 100% cell-free pure enzyme wells. activation, % at 5.96 µM. hit rate 0.073% among 340,000;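 active = activation above the mean of all tested compounds plus 3 SD, set per screening campaign, cut at about 17% in these data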
IDE cell inh: inhibits human insulin-degrading enzyme in HEK cells | P14735 | FAbetaB cleavage, fluorescence polarization | inhibition, % at 5.59 µM | hit rate 0.41% among 320,000 | AID 434962;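 active = percent inhibition above the average of all tested compounds plus 3 SD, set per screening campaign, cut at about 16% in these data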;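 note: IDE supplied by intact live HEK cells; FP after avidin binding of uncleaved biotin substrate so inhibition keeps polarization high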
CRFR2-BP ag: agonists of human CRF-binding protein/CRF-R2 receptor complex. HEK293 CRF-R2/CRF-BP, calcium dye fluorescence (FLIPR); percent of saturating CRF peptide response. activation, % at 13.2 µM. hit rate 0.46% among 350,000;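 active = activation of at least 50%, plus an integration ratio under a set limit after plate pattern correction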
TPT1 inhibitor: C. albicans TPT1 enzyme inhibition. recombinant caTPT1, FP RNA substrate dephosphorylation. inhibition, % at 5 µM. AID 1962. hit rate 0.81% among 300,000;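 active = inhibition above the mean of all tested compounds plus 3 SD, set per screening campaign, cut at about 24% in these data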
cardiac RTF act: cardiac RTF calcium sensitization; IANBD-labeled TnC RTF fluorescence at EC20 calcium; 0% EC20 calcium, 100% full calcium; activation, % at 7.2 µM; P19429+P45379; hit rate 0.24% among 340,000;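 active = activation above the mean over all tested compounds plus 3 SD, cut at about 30% in these data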;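 note: rise in fluorescence read as greater calcium sensitivity of cardiac thin filaments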
Cardiac RTF inh: cardiac RTF calcium desensitization. AID 493244. IANBD-labeled cardiac RTF, Ca2+ fluorescence. hit rate 0.12% among 340,000. inhibition, % at 7.15 µM;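 active = inhibition above the mean inhibition of all tested compounds plus 3 SD, cut at about 17% in these data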;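 note: assay run at fixed EC70 calcium of 1.6 mM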
caTPT1 confirm: TPT1 (C. albicans) inhibition, confirmation; shares compounds with TPT1 inhibitor; recombinant caTPT1, fluorescence polarization, RNase T1 coupled; inhibition, % at 5 µM; hit rate 74% among 2,400;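 active = inhibition above the primary screen limit, the mean inhibition of all tested compounds plus 3 SD, cut at about 25% in these data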
RNase T1 counter: RNase T1 inhibition in TPT1 counter-screen; shares compounds with TPT1 inhibitor; RNase T1 cleavage, fluorescence polarization, 1536-well; inhibition, % at 5 µM; hit rate 83% among 2,400;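 active = inhibition above the solvent-only control well mean plus 3 SD, limit set per screening run, cut at about 23% in these data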;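 note: inhibitors block cleavage so intact labeled substrate keeps polarization high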
Target sequence (P00651 whole entry, looked up): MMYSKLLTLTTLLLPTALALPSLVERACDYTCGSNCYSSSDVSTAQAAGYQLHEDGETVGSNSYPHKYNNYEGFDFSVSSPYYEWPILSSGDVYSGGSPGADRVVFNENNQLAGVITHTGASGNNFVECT
IDE cell inh cf: confirmation of human insulin-degrading enzyme inhibitors in cells. shares compounds with IDE cell inh. HEK cells, FAbetaB cleavage, fluorescence polarization. inhibition, % at 5.59 µM. hit rate 51% among 1,200;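 active = mean inhibition across triplicate wells above the cutoff set by the earlier primary insulin-degrading enzyme screen, cut at about 16% in these data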
HEK293 tox: counter-screen for IDE inhibitors: cytotoxicity in HEK cells; shares compounds with IDE cell inh; HEK293 cytotoxicity, ATP luminescence; inhibition, % at 5.59 µM; hit rate 28% among 1,200; AID 449730; in the data active = inhibition above about 22%
FP fluor counter: counter-screen for IDE inhibitors: fluorescent artifacts; shares compounds with IDE cell inh; FP counterscreen for fluorescent artifacts, IDE probe project; IC50, µM; 30 tested, under 10 active; call rule not given here
Each line names hits and unclear results; the compound was inactive in the other large screens (follow-up assays come after a bar, where shown). A selection: hits, their analogues and other compounds. The true share with any hit is near 1.5%.

N#Cc1cc(C(=O)c2ccccc2O)cn(-c2nccs2)c1=O	IDE cell inh 39, CRFR2-BP ag 239, TPT1 inhibitor 44, cardiac RTF act 62 | caTPT1 confirm 42 | RNase T1 counter 52 | IDE cell inh cf 61 | HEK293 tox inactive
COc1cc(/C=C2/SC(=S)N(Cc3ccccc3)C2=O)ccc1OCC(=O)O	none
CC1(c2nnc(-c3cccc(Cl)c3)o2)CC(c2ccc(Br)cc2)=NO1 (stereo not given)	none
O=C1c2cccc3c(N4CCCCC4)ccc(c23)C(=O)N1c1ccccc1O	IDE cell inh 88.7, CRFR2-BP ag 258.9, TPT1 inhibitor 71.6, cardiac RTF act 72.8 | caTPT1 confirm 38.9 | RNase T1 counter 50.4 | IDE cell inh cf 152.2 | HEK293 tox inactive
CCN1CCN(Cc2c(O)ccc3c2O/C(=C\C=C\c2ccccc2OC)C3=O)CC1	IDE cell inh 32, CRFR2-BP ag 74, TPT1 inhibitor 53, cardiac RTF act 166 | caTPT1 confirm 64 | RNase T1 counter 68 | IDE cell inh cf 55 | HEK293 tox inactive
Cc1cc(C)c(C(=O)c2cccs2)c(C)c1	none (no result: IDE cell inh, TPT1 inhibitor)
COc1cc(/C=C2\C(=O)N(c3ccc(NC(C)=O)cc3)N=C2c2ccccc2)ccc1O	none
CCOC(=O)C1C(=O)NC(SCC(N)=O)=C(C#N)C1c1ccccc1OCC (stereo not given)	IDE cell inh 37.2, TPT1 inhibitor 69.9, cardiac RTF act 37.8 | caTPT1 confirm 68.2 | RNase T1 counter 78.1 | IDE cell inh cf 30.6 | HEK293 tox inactive
Nc1c(C(=O)Nc2nccs2)sc2nc(-c3cccs3)cc(C(F)(F)F)c12	IDE cell inh 19.9, CRFR2-BP ag 68.0, TPT1 inhibitor 30.9 | caTPT1 confirm 28.7 | RNase T1 counter 41.2 | IDE cell inh cf 16.4 | HEK293 tox inactive | FP fluor counter inactive
CCOc1ccc(-c2csc(/C(C#N)=C\c3ccc(O)c([N+](=O)[O-])c3)n2)cc1	none
COC(=O)c1ccc(N/N=C/c2cc([N+](=O)[O-])cc(OC)c2O)cc1	none
Cc1cc(/C=C2/C(=O)N(C)C(=S)N2C)ccc1N1CCCC1	IDE cell inh 26, CRFR2-BP ag 81, TPT1 inhibitor 159, cardiac RTF act 32 | caTPT1 confirm 155 | RNase T1 counter 142 | IDE cell inh cf 51 | HEK293 tox inactive
CCn1c(C)cc(/C=C2/SC(=S)N(CC(=O)O)C2=O)c1C	IDE cell inh 39.6, TPT1 inhibitor 83.1 | caTPT1 confirm 94.3 | RNase T1 counter 102.3 | IDE cell inh cf 36.2 | HEK293 tox inactive
CCCn1c(N)c(N(CCOC)C(=O)CSCC(=O)Nc2ccc(OC)cc2)c(=O)[nH]c1=O	none
O=Cc1cn(CC(O)Cn2cc(C=O)c3ccccc32)c2ccccc12	none
Cc1nnc(-c2ccccc2)c(=O)n1/N=C/c1c(O)ccc2ccccc12	IDE cell inh 53.5, TPT1 inhibitor 158.8 | caTPT1 confirm 78.9 | RNase T1 counter 84.4 | IDE cell inh cf 39.8 | HEK293 tox 57.4
CCOC(=O)CN1C(=O)S/C(=C/c2ccc(N3CCCCC3)o2)C1=O	IDE cell inh 19, TPT1 inhibitor active, cardiac RTF act 70 | caTPT1 confirm 180 | RNase T1 counter 167 | IDE cell inh cf 69 | HEK293 tox inactive
C=CCN1C(=O)/C(=C/c2ccc(O)c(OC)c2)S/C1=N/c1nccs1	IDE cell inh 153.8, TPT1 inhibitor 67.9 | caTPT1 confirm 74.3 | RNase T1 counter 77.0 | IDE cell inh cf 25.9 | HEK293 tox inactive
Cc1cc(C)c(S(=O)(=O)N2CCCCC2CCNC(=O)C(=O)NCCN2CCOCC2)c(C)c1 (stereo not given)	none
CN1CCS/C1=C/C=C1/SC(=S)N(Cc2ccccc2)C1=O	IDE cell inh 105.2, TPT1 inhibitor 171.0, cardiac RTF act 96.0 | caTPT1 confirm 169.2 | RNase T1 counter 156.7 | IDE cell inh cf 81.8 | HEK293 tox inactive
CN1CCS/C1=C/C=C1\SC(=S)N(CC(=O)O)C1=O	IDE cell inh 59.8, CRFR2-BP ag 149.0, TPT1 inhibitor 168.8, cardiac RTF act 248.8 | caTPT1 confirm 180.2 | RNase T1 counter 166.8 | IDE cell inh cf 74.6 | HEK293 tox inactive
O=C(N[C@@H](Cc1c[nH]c2ccccc12)C(=O)O)C1CCN(S(=O)(=O)c2ccc(Cl)cc2)CC1	none
CCS(=O)(=O)c1nn2c(N)c(/C=C3/C=CC(=O)C(OC)=C3)c(=O)nc2s1	IDE cell inh 23.6, TPT1 inhibitor 34.8 | caTPT1 confirm 86.1 | RNase T1 counter 91.7 | IDE cell inh cf 157.3 | HEK293 tox inactive
COc1cc(/C=C2\SC(=S)N(NC(=O)c3ccccc3O)C2=O)ccc1O	IDE cell inh 119.9, TPT1 inhibitor 30.8 | caTPT1 confirm 34.2 | RNase T1 counter 46.9 | IDE cell inh cf 112.6 | HEK293 tox inactive
CC(C)N(CCc1ccncc1)C(=S)Nc1ccc(F)c(Cl)c1	none
CCN(CC)c1ccc(/C=C(/C#N)C(=O)NCc2ccccc2)o1	IDE cell inh 103.3, CRFR2-BP ag 141.4, TPT1 inhibitor 188.9, cardiac RTF act 110.6 | caTPT1 confirm 196.5 | RNase T1 counter 180.3 | IDE cell inh cf 153.0 | HEK293 tox inactive
N#C/C(=C\c1ccc(O)cc1)C(=O)NCc1ccccc1	none
CC1NC(=O)c2cccnc2-n2c1nc1cc(F)c(F)cc1c2=O (stereo not given)	none (no result: IDE act, IDE cell inh, TPT1 inhibitor, cardiac RTF act, Cardiac RTF inh)
O=C1/C(=C\c2ccc3c(c2)OCO3)CCC/C1=C/c1ccc2c(c1)OCO2	none
CC(OC(=O)/C(C#N)=C/c1ccc(N(C)C)cc1)C(=O)N(C)Cc1ccccc1 (stereo not given)	IDE cell inh 29.6, CRFR2-BP ag 62.7, TPT1 inhibitor 107.1, cardiac RTF act 30.2 | caTPT1 confirm 114.8 | RNase T1 counter 114.1 | IDE cell inh cf 36.6 | HEK293 tox inactive
COc1cc(/C=N/NC2=NC(C)(C)Cc3ccccc32)cc(OC)c1OC	none
CCn1cc(/C=C/c2cc[n+](C)cc2)c2ccccc21	IDE cell inh 52.5, CRFR2-BP ag 56.2, TPT1 inhibitor 39.4, cardiac RTF act 370.8 | caTPT1 confirm 42.5 | RNase T1 counter 49.8 | IDE cell inh cf 83.3 | HEK293 tox 78.9
c1ccc2c3c([nH]c2c1)C1(CCCCC1)NCC3	none
COc1ccc(Cl)cc1NC(=O)C(C)N(C)Cc1cccc(Cl)c1Cl (stereo not given)	none
CCCCCCc1cc2cc(S(=O)(=O)c3ccc(F)c(Cl)c3)c(=O)oc2cc1O	none
